Experiment [1] is described as follows: inhibitors of TNFa-induced NFkB p65 translocation, primary screen, imaging, HUVEC, MLSMR starter and 10KST1 sets (AID 438;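 active = inhibition above 20% together with a positive visual image hit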;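 also: compound added about 3h40 before a 20 min TNFalpha stimulation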;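 as to inhibition: signal is the nuclear over cytoplasmic p65 intensity ratio per well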). Particulars: HUVEC TNFa-induced p65 nuclear translocation; cell count: measured here: nuclei count (cytotoxicity indicator), at 2.08 µM; inhibition: at 2 µM, stronger effect = higher value, 0% TNFa-plus-vehicle, 100% no-TNFa wells.
Experiment [2] is described as follows: reduction of polyQ htt aggregates in cells – imaging, exon1htt(103Q)mCFP cells, high-content imaging, primary screen (AID 483;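 active = visual image review flags a hit and inhibition of aggregation exceeds 20%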;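 also: compound exposure lasted 3 days before fixation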;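 as to nuclei count: percent of the per-plate median nuclei count of sample wells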). Particulars: exon1htt(103Q)mCFP cell line, aggregate imaging, at 2 µM; inhibition of aggregation: stronger effect = higher value; nuclei count: measured here: cell count, toxicity.
Experiment [3] can be described thus: endothelial E-selectin expression blockers – imaging, HUVEC, immunofluorescence, MLSMR starter and 10KST1 sets, primary screen (AID 487;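 active = visually confirmed hit in the image check and inhibition above 20%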;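 as to inhibition: signal is fraction of cell area covered by stained E-selectin grains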;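 as to nuclei count: 100% = median nuclei count of all wells on the same plate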). Particulars: HUVEC TNFalpha-induced E-selectin immunofluorescence imaging, at 2 µM; inhibition: stronger effect = higher value; nuclei count: measured here: cell number, toxicity.
The nature of experiment [4]: Primary imaging screen for DUSP6 inhibitors that restore phospho-Erk in transfected HeLa cells, chemical complementation (AID 609;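 active = compounds giving at least 50% inhibition in the cell-based MKP-3 phosphatase rescue imaging test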;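 as to inhibition: phospho-Erk level distribution per well compared with pooled transfected vehicle control wells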). Particulars: HeLa MKP-3 transfected, phospho-Erk imaging KS statistic, at 10 µM, cells stimulated with TPA for 15 min.
The target in experiment [5] is Dual specificity protein phosphatase 6 (Homo sapiens) (UniProt Q16828). The experiment is described as above. Particulars: HeLa MKP-3 transfected, phospho-Erk imaging KS statistic; at 10 µM; stronger effect = higher value; cells stimulated with TPA for 15 min.
In experiment [6] the target is Voltage-gated potassium channel subunit beta-2 (Rattus norvegicus) (UniProt P62483). In words: inhibitors of rat Kvbeta2 reductase activity – biochemical, NADPH fluorescence, primary screen (AID 622;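 active = fluorescence slope higher than the sample average by over 3 SD, cut at about -0.22 in these data, passing the limit was not always enough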;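 also: slope of raw intensity against log time taken from 70 to 1610 s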). As to conditions: recombinant KvBeta, 4-cyanobenzaldehyde reduction, at 10 µM, stronger effect = higher value.
The target is the same in experiment [7]. Put plainly: enhancers of rat Kvbeta2 NADPH turnover – biochemical, NADPH fluorescence, primary screen (AID 623;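 active = NADPH fluorescence slope more negative than the mean of all samples by about 3 SD, 99.7% confidence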;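 also: fluorescence intensity change per second fitted from 20 to 320 s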). As to conditions: Recombinant KvBeta, NADPH fluorescence decrease slope, 10 min; at 10 µM; stronger effect = lower value.
Experiment [8] deals with Alpha-2C adrenergic receptor (Homo sapiens) (UniProt P18825). In words: compounds altering alpha2C-coupled GIRK flux – cell-based, HEK293 alpha2C/GIRK1/2, thallium flux, primary screen (AID 624;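 active = fluorescence slope after compound addition differing from the mean of all screened samples at 99.7% confidence, in either direction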;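 also: slope of fluorescence ratio to pre-addition baseline per second over 15 to 24 s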). Particulars: thallium flux BTC fluorescence, at 10 µM, actives lie on both sides.
Experiment [9] concerns the target Muscarinic acetylcholine receptor M4 (Homo sapiens) (UniProt P08173). In words: M4-linked GIRK flux change, two-sided – cell-based, HEK293 M4/GIRK, thallium flux, BTC-AM, M4 allosteric agonist project, primary screen (AID 625;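 active = fluorescence slope after compound addition differing from the mean of all tested samples at 99.7% confidence, mostly higher but some lower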;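 also: thallium influx through GIRK channels coupled to M4 in HEK293 cells with BTC-AM dye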). As to conditions: at 10 µM, actives lie on both sides.
Experiment [10] in a line: inhibitors of larval lipid processing in zebrafish, primary screen, whole organism, PED6 fluorescence, gall bladder and intestine (AID 686;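 active = a full or partial loss of lipid-probe fluorescence in the fish gall bladder, intestine or both, judged by eye; inactive = no fluorescence loss, or compound toxic to the fish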;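 also: larvae 5 to 7 days old with five fish per well; signal comes from phospholipase A2 cleavage of quenched PED6 carried via bile; overnight exposure to compound and PED6 before scoring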). As to conditions: Zebrafish larvae PED6 lipid processing, fluorescence scoring; screened at 20 µM (by protocol).
Experiment [11] in a line: loss of swimming-algae plug formation – whole organism, Chlamydomonas reinhardtii, WT vs cilia-less mutant, absorbance, 96-well, primary screen (AID 463189).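 Also: 0% = wild type cc124 cells in DMSO and 100% = ciliumless bld1 mutant cells.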 As to conditions: Chlamydomonas reinhardtii gravitaxis, OD600 absorbance, 2 days; at 10 µM; stronger effect = higher value.
Experiment [12] can be described thus: blockers of RIG-like receptor reporter activation – cell-based, Sendai virus stimulus, luciferase, 10K MLSCN set, TLR/RLR signaling modifier project, primary screen (AID 602276;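 active = inhibition at or above 50% at 10 µM; inactive = inhibition below 50%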;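 also: firefly luciferase from ISG56 promoter only with Renilla not read in this screen; 0% = Sendai virus plus DMSO and 100% = medium plus DMSO without virus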). As to conditions: HEK293 RL24 IRF3 luciferase reporter, at 10 µM, stronger effect = higher value.
Experiment [13] in a line: TLR3 IRF3 reporter activation blockers – cell-based, poly I:C stimulus, luciferase, 10K MLSCN set, primary screen (AID 602277;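 active = inhibition of the reporter signal at or above 50%; inactive = inhibition below 50%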). As to conditions: HEK293-TLR3 RL24 IRF3 luciferase reporter, at 10 µM, stronger effect = higher value.
Where [14] appears, read: measured here: cell density z-score.
Setting [15] is: measured here: nuclear c-Myc green intensity z-score.
The mark [16] stands for this setting: measured here: nuclear pErk red intensity z-score, stronger effect = higher value.

Several values for one entry are separate records, joined by “and”; a condition that tells them apart may be missing. Equal values may be shown once. Activity calls are given as the source filed them.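 The calls were made as follows, unless noted: active = inhibition at or above 50% relative to wild type and mutant plate controls; inactive = inhibition below 50%.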

The values that follow come from PubChem BioAssay.

Sequence of Dual specificity protein phosphatase 6 (Homo sapiens) (Q16828 whole entry, looked up): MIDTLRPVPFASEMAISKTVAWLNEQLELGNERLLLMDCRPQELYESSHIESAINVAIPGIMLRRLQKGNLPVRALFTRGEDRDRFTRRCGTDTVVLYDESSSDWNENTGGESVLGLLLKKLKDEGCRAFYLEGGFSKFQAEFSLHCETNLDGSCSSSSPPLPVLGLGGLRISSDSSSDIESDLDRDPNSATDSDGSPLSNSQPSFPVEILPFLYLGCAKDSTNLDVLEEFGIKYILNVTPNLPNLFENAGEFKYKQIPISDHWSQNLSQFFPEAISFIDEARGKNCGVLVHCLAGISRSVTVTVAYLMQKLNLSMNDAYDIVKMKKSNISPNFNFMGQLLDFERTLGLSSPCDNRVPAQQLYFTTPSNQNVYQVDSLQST
Sequence of Voltage-gated potassium channel subunit beta-2 (Rattus norvegicus) (P62483 whole entry, looked up): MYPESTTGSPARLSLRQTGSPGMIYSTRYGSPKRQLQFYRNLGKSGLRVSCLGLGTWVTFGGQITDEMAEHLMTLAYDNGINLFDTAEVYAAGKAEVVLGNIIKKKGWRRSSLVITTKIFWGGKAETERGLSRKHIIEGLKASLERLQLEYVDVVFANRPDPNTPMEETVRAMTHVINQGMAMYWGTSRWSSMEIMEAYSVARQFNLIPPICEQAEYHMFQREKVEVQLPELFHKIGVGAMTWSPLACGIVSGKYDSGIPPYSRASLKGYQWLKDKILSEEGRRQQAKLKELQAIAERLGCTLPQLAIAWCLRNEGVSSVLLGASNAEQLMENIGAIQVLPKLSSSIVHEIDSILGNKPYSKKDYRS
Sequence of Alpha-2C adrenergic receptor (Homo sapiens) (P18825 whole entry, looked up): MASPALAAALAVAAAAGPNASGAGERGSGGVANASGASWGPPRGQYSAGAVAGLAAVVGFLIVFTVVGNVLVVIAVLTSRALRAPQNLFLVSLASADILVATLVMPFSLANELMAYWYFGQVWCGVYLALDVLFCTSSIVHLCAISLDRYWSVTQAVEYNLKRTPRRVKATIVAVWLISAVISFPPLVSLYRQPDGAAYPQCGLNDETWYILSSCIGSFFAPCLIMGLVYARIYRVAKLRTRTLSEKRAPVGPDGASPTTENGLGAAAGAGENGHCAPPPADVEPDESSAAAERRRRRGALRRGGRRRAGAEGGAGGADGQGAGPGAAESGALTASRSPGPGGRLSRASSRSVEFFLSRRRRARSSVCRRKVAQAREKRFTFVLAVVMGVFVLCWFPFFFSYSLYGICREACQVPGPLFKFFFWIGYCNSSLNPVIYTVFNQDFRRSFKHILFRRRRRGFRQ
Sequence of Muscarinic acetylcholine receptor M4 (Homo sapiens) (P08173 whole entry, looked up): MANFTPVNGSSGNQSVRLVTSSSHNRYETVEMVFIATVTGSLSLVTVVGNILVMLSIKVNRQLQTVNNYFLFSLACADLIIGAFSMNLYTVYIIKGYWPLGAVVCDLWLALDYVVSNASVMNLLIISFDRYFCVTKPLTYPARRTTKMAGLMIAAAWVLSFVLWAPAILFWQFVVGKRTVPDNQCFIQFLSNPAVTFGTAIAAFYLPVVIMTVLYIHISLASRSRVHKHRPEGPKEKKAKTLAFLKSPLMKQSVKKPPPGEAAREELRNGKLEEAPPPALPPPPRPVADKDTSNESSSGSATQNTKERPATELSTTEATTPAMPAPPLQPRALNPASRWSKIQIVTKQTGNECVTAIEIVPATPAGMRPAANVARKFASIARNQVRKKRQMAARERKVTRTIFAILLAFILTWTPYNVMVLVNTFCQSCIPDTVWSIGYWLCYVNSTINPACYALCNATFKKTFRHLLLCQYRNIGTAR

Regarding `CCN1CCc2c(C#N)c(N3CCOCC3)nc(NCc3ccccc3)c2C1`, in experiment [1], the cell count worked out at 507. The inhibition is 9.3% (inactive) in experiment [1]; -218% (inactive) in experiment [3]; -11.5% (inactive) in experiment [5]; 27.4% (inactive) in experiment [11]; 10.8% (inactive) in experiment [12]; 10.8% (inactive) in [13]. Further, the inhibition of aggregation in experiment [2] was 4.7% (inactive). Also, the results for the nuclei count in experiment [2] and in [3] were 80.7% and 110%, respectively. For the same molecule, the z-score in experiment [4] (setting [14]) was 0.377; in experiment [4] (setting [15]), -1.7; in experiment [4] (setting [16]), 2.2. For the same molecule, the figures for the fluorescence slope in [6] and in experiment [9] were -0.484 (inactive) and 0.00486 (inactive), respectively. The NADPH fluorescence slope in experiment [7] was -3.1e-05 (inactive). Moreover, the slope in [8] was 0.00496 (inactive). Further, the outcome in experiment [10] was inactive.
In the case of `Nc1ncnc2c1ncn2[C@@H]1O[C@H](CO)[C@@H](O)[C@H]1O`, in experiment [1], the cell count came to 562. Besides, the inhibition in experiment [1] is -1.7% (inactive); in experiment [3], -40.5% (inactive); in experiment [5] it was -12.3% (inactive); in experiment [11] it was -7.15% (inactive); in [12], 11.2% (inactive); in [13] it was 25.6% (inactive). Further, the inhibition of aggregation in experiment [2] was -15.3% (inactive). The nuclei count in experiment [2] amounted to 101%; in experiment [3], 128%. In addition, the results for the z-score in experiment [4] (setting [14]), in experiment [4] (setting [15]) and in experiment [4] (setting [16]) were 0.315, -0.14 and 0.779, respectively. The fluorescence slope in experiment [6] was -0.453 (inactive). Further, the NADPH fluorescence slope in [7] was -3.6e-05 (inactive). For the same molecule, the slope in experiment [8] is 0.00542 (inactive). Also, the result in [10] was inactive.
Turning to `CCN(CC)CCNC(=O)c1cc(S(C)(=O)=O)ccc1OC`, the cell count in experiment [1] was determined as 676. Besides, the inhibition was -4.3% (inactive) in [1]; -40% (inactive) in [3]; 1.48% (inactive) in [5]; 3.78% (inactive) and -4.27% (inactive) in [11]; 21.3% (inactive) in [12]; 35.4% (inactive) in experiment [13]. In addition, the inhibition of aggregation in [2] was 0.8% (inactive). Besides, the results for the nuclei count in [2] and in [3] were 118% and 137%, respectively. For the same molecule, the results for the z-score in [4] (setting [14]), in experiment [4] (setting [15]) and in experiment [4] (setting [16]) were -1.16, -0.48 and 0.595, respectively. Further, the fluorescence slope in [6] is -0.508 (inactive). The NADPH fluorescence slope in [7] is -3.1e-05 (inactive). Also, in [8], the slope is 0.00485 (inactive). Further, the molecule was called inactive in [10].
Consider `N=c1c(C(=O)NCc2ccccc2)cc2c(=O)n3ccccc3nc2n1Cc1ccco1`, for which the cell count in experiment [1] amounted to 365. The inhibition in [1] was -3.1% (inactive); in experiment [3], -250% (inactive); in experiment [5], 9.39% (inactive); in experiment [11], -4.74% (inactive); in experiment [12] it was -0.117% (inactive); in [13], 19.6% (inactive). Moreover, the inhibition of aggregation in experiment [2] was -10% (inactive). Moreover, the nuclei count came to 91.6% in experiment [2] and 133% in [3]. Further, the z-score was 0.674 in experiment [4] (setting [14]), 0.212 in experiment [4] (setting [15]) and -1.53 in [4] (setting [16]). Further, the fluorescence slope in experiment [6] is -0.375 (inactive). For the same molecule, the NADPH fluorescence slope in experiment [7] was -4.7e-05 (inactive). Also, the slope in [8] is 0.00267 (inactive). Besides, the call in [10] was inactive.
Take `O=C1NC(c2cccs2)Nc2ccccc21` (stereo unspecified): the cell count in experiment [1] worked out at 600. In addition, the inhibition was -16.1% (inactive) in [1]; -3.3% (inactive) in experiment [3]; 1.12% (inactive) in [5]; 15.5% (inactive) in experiment [11]; -3% (inactive) in experiment [12]; 0.34% (inactive) in experiment [13]. In addition, the inhibition of aggregation in experiment [2] is 14.1% (inactive). In addition, the values for the nuclei count in experiment [2] and in experiment [3] were 130% and 140%, respectively. Further, the z-score in [4] (setting [14]) is -1.25; in experiment [4] (setting [15]), -1.7; in [4] (setting [16]) it was 1.79. The fluorescence slope in [6] was -0.292 (inactive). In [7], the NADPH fluorescence slope was -3.3e-05 (inactive). Moreover, the slope in experiment [8] was 0.00756 (inactive). Also, the call in experiment [10] was inactive.
